VLA-4 inh – inhibition in a human VLA-4 binding assay; inhibition, % (about 7 µM as worked out from the volumes in the protocol); hit rate 0.2% among 330,000; P13612; VLA-4 expressing cells, ligand binding flow cytometry; in the data active = inhibition above about 50%
CHT allo act – allosterically activates the human high affinity choline transporter. hit rate 0.49% among 310,000. CHT-expressing cells, membrane potential dye, choline EC20; stronger effect = higher value; LV-AA mutant CHT in HEK293 cells. AID 488977. Q9GZV3. B-score at 10 µM;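 active = initial fluorescence not abnormally high and integrated response B-score, plate-corrected, over 3 SD above library mean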
Target sequence (Q9GZV3 whole entry, looked up): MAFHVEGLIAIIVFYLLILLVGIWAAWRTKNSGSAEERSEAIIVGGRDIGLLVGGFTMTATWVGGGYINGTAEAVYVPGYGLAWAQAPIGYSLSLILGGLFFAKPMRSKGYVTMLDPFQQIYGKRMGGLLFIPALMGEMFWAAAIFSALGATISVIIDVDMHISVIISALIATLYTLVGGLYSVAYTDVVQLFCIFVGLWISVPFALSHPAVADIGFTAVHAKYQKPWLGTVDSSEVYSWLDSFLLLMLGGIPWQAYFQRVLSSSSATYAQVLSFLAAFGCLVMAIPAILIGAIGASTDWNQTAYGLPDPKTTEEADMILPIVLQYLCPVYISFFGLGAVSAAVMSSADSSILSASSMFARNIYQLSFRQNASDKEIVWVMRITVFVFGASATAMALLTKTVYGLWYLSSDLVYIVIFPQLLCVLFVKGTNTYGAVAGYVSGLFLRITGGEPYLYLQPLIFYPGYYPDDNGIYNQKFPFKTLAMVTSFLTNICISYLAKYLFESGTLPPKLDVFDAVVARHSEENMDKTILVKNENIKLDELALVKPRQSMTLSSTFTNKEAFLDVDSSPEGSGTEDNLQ
CHT inh – inhibits the human high affinity choline transporter | AID 488975 | hit rate 0.86% among 310,000 | B-score at 10 µM | CHT-expressing cells, membrane potential dye, choline response; stronger effect = lower value;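 active = B-score over 3 SD under the library average, and starting fluorescence ratio not unusually high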;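 note: choline stimulus applied at its EC90 after an EC20 pre-addition; B-score computed on integrated fluorescence ratio after choline addition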
Platelet DG rel – modulates dense granule release in human platelets | human platelet-rich plasma, SFLLRN dense granule ATP release, luminescence | hit rate 0.22% among 300,000 | inhibition, %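 (compounds screened at 7.5 µM in platelet-rich plasma)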 | AID 1663;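 active = mean replicate score, as percent of positive control, at or above 50; inconclusive = mean below 50 but at least one replicate at or above 50; inactive = mean and every replicate below 50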
HIF act – HIF pathway transcriptional activation. activation, % at 7.5 µM (by protocol). AID 1910. hit rate 0.32% among 300,000. U2OS HRE-luciferase reporter, luminescence; normalized: DMSO 0%, desferrioxamine 100%;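 active = mean activation of at least 10% of the iron chelator positive control signal, with at least half of replicates also reaching 10%; inconclusive = mean and replicate majority disagree about reaching 10%; inactive = mean and most replicates under 10%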
AI-2 QS modul – modulates the Vibrio harveyi AI-2 quorum sensing system. Vibrio harveyi JMH597 AI-2 luminescence/OD600 ratio, 9 h; stronger effect = lower value; strain lacks LuxN and CqsS sensors; 0 = neutral-control median. activity change, % at 7.5 µM. hit rate 0.4% among 300,000; in the data active = activity change below about -75%, passing the limit was not always enough; inconclusive = no clear call, values can overlap the other calls;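 note: luminescence divided by OD600 gain over 9 h not by final OD600 alone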
CHT block conf – confirmation of human choline transporter CHT inhibitors; shares compounds with CHT inh; CHT-expressing cells, choline membrane potential dye; LV-to-AA substituted CHT, HEK293 cells; CHT activity remaining % of control (stronger effect = lower value), % at 10 µM; hit rate 70% among 2,400; AID 493221;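 active = choline transporter activity left, mean of duplicates at 10 µM, below buffer-only control mean minus 3 SD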;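 note: depolarization triggered by choline at its EC90 following an EC20 pre-addition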
HEK293 CHT ctr – activity in parental HEK293 cells lacking CHT. membrane potential dye, choline response; active = decrease or increase beyond buffer ±3SD. shares compounds with CHT inh. membrane potential ratio readout (active if shifted either direction beyond buffer ±3SD; no single direction) at 10 µM. hit rate 4% among 2,400. AID 493222;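 note: parental cells lack the transporter so any hit is non-specific; ratio is peak minus trough fluorescence over baseline after EC90 choline challenge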
Of the large screens only hits and unclear results are named; the others gave an inactive call (follow-up assays come after a bar, where shown). The list is not random: actives were taken first. Their share in the collection is about 2.2%.

COc1ccccc1Nc1ncnc2ccc(C)cc12	CHT inh -5.37 | CHT block conf 60.6% | HEK293 CHT ctr inactive
C1=C2C[N+]3(CCCC3)CC2Cc2ccc3ccccc3c21 (centres undefined)	CHT inh -7.6 | CHT block conf 46% | HEK293 CHT ctr 2.6
COc1ccc(C(C(=O)NC2CCCCC2)N(C(=O)c2ccco2)c2ccccc2C(C)=O)cc1OC (centres undefined)	CHT inh -5.15 | CHT block conf 70.9% | HEK293 CHT ctr inactive
N#Cc1c(Cl)nsc1NC(=O)c1ccccc1	none
CCCC1CCC(c2nc(-c3cccnc3)no2)CC1 (centres undefined)	none
CCn1ncc(NC(=S)NCCc2ccc(OC)c(OC)c2)c1C(N)=O	none (no result: HIF act)
COc1cccc(/C=C2\SC(=S)N(NC(=O)c3ccncc3)C2=O)c1	CHT inh -8.67 | CHT block conf 5.2% | HEK293 CHT ctr inactive
Cc1ccc2nc(-c3ccco3)c(Nc3ccccc3)n2c1	none
Cc1n[nH]c(C)c1Sc1ccccc1N=Cc1cc(Cl)cc([N+](=O)[O-])c1O	CHT inh -7.9 | CHT block conf 36% | HEK293 CHT ctr inactive
CC(Sc1n[nH]c(-c2ccccc2F)n1)C(=O)Nc1ccc(S(N)(=O)=O)cc1 (centres undefined)	none (no result: CHT allo act, CHT inh, Platelet DG rel, HIF act, AI-2 QS modul)
O=C1c2cccnc2C(=O)N1Cc1ccc(S(=O)(=O)N2CCOc3ccc(Cl)cc32)cc1	CHT inh -5.1 | CHT block conf inactive | HEK293 CHT ctr inactive
CN1CCN(C(=S)c2ccc(OCC(=O)Nc3cccc(C(F)(F)F)c3)cc2)CC1	CHT inh -6.23 | CHT block conf inactive | HEK293 CHT ctr inactive
CC(C)(C)NS(=O)(=O)c1ccc(N2C(=O)c3ccccc3C2=O)cc1	CHT inh -7.5 | CHT block conf 60% | HEK293 CHT ctr inactive
Cc1ccc(-c2ccc(C(=O)Nc3ccccc3)o2)c2ccccc12	none
CCn1c(N2CCN(S(=O)(=O)c3ccc(OC)cc3)CC2)nc2ccccc21	CHT inh -7.9 | CHT block conf 71% | HEK293 CHT ctr inactive
CC(C)[C@H](NC(=O)c1ccc(C(C)(C)C)cc1)C(=O)N1CCN(Cc2ccc3c(c2)OCO3)CC1	none (no result: CHT allo act, CHT inh, Platelet DG rel, HIF act, AI-2 QS modul)
CC(C)NC(=O)Cn1nc(C(F)(F)F)c2c1CCC2	none
COc1ccc(NC(=O)CCS(=O)(=O)c2ccc3c(c2)CCCN3C(C)=O)cc1Cl	none
CC(=O)Nc1ccc(SCC(=O)c2cc(C)n(-c3ccccc3F)c2C)cc1	none
Cc1ccc(Nc2c3c(nc4ncnn24)CC(C)CC3)cc1 (centres undefined)	CHT inh -5.81 | CHT block conf inactive | HEK293 CHT ctr inactive
C=CCNS(=O)(=O)c1ccc(N2C(=O)c3ccccc3C2=O)cc1	CHT inh -6.5 | CHT block conf 63% | HEK293 CHT ctr inactive
O=C(CC12CC3CC(CC(C3)C1)C2)Nc1ccccc1N1CCOCC1	none
CN(C)c1ccc(-c2nnn(CC(=O)N3c4ccccc4CCc4ccccc43)n2)cc1	CHT inh -7.21 | CHT block conf inactive | HEK293 CHT ctr inactive
Cc1cccc(NC(=O)c2ccccc2O)c1C	CHT inh -6.4 | CHT block conf 69% | HEK293 CHT ctr inactive
CC[C@@H]1C/C=C\Cc2ccccc2[C@H](C(=O)C[C@@H](O)CC(C)=O)OC1=O	none (no result: CHT allo act, CHT inh, Platelet DG rel, HIF act, AI-2 QS modul)
COc1ccc(-n2ccnc2SCC(=O)NO)cc1	CHT inh -5.3 | CHT block conf inactive | HEK293 CHT ctr inactive
Cc1cccc(CCNC(=O)C2CCCN(c3ncnc4c3nc3n4CCCCC3)C2)c1 (centres undefined)	CHT inh -7.6 | CHT block conf 19% | HEK293 CHT ctr inactive
CC(=O)c1cccc(NC(=O)C(C)OC(=O)c2ccc(Br)o2)c1 (centres undefined)	none (no result: CHT allo act, CHT inh, Platelet DG rel, HIF act, AI-2 QS modul)
Cc1nnc(SCCn2c(N3CCCCCC3)nc3c2c(=O)[nH]c(=O)n3C)s1	none
CCOc1ccc(CN(C(=O)c2cccs2)C2CCS(=O)(=O)C2)cc1 (centres undefined)	none
O=C(NN1C(=O)/C(=C/c2cccs2)SC1=S)c1ccncc1	CHT inh -10.1 | CHT block conf 7.4% | HEK293 CHT ctr inactive
CC(/C=C1\SC(=O)N(CCCC(=O)O)C1=O)=C\c1ccccc1	CHT inh -5 | CHT block conf 64% | HEK293 CHT ctr inactive
S=C(NCc1ccccn1)Nc1ccc(Cl)cc1Cl	CHT inh -5.16 | CHT block conf 53.4% | HEK293 CHT ctr inactive
C=CCC[C@@H](Cc1ccc(F)cc1)C(=O)OC[C@@H](Cc1ccccc1)NC(=O)[C@H](CC=C)CC(=O)NCCO	none (no result: CHT allo act, CHT inh, Platelet DG rel, HIF act, AI-2 QS modul)
O=c1cc(CSc2ccccc2)nc(-c2ccncc2)[nH]1	CHT inh -6.5 | CHT block conf inactive | HEK293 CHT ctr inactive
Cn1c(=O)c2sccc2n2c(CCCC(=O)Nc3ccc(F)cc3F)nnc12	none
Cc1ccc2cc(C#N)c(N3CCN(C(=O)c4ccccc4)CC3)nc2c1	CHT inh -5.2 | CHT block conf inactive | HEK293 CHT ctr inactive
COC(=O)Cn1ccc(N(C)C)c(C#N)c1=O	CHT inh -15 | CHT block conf 8.7% | HEK293 CHT ctr inactive
CCN1CCN(c2cc(C)c3cc(NC(=S)N4CCCCC4)ccc3n2)CC1	CHT inh -6.67 | CHT block conf 47.4% | HEK293 CHT ctr inactive
O=S(=O)(Nc1ccc(Cl)cn1)c1ccc2c(c1)OCCO2	none
CC12CCC(C)(c3nc4ccccc4nc31)C2(C)C	none
Cc1sc2ncnc(N(C)Cc3ccco3)c2c1C	CHT inh -5.1 | CHT block conf inactive | HEK293 CHT ctr inactive
c1ccc(CN2CCN(c3nc(N4CCOCC4)c4ccccc4n3)CC2)cc1	none
O=C(CCCSc1nc2ccccc2[nH]1)N1CCN(c2ccccc2)CC1	CHT inh -5 | CHT block conf 58% | HEK293 CHT ctr inactive
C/C(CCC1CC(C)(C)OC1=O)=N\NC(N)=S (centres undefined)	none
NS(=O)(=O)c1ccc(NC(=O)COC(=O)c2cc([N+](=O)[O-])ccc2Cl)cc1	none
CCCN1C(=O)c2cc(C(=O)Nc3ccc(OC)cc3OC)ccc2C1Nc1ccc(OC)cc1OC (centres undefined)	none
CC1CCC(NC(=O)CCn2ccc3cc(S(=O)(=O)N4CCCC4)ccc32)CC1 (centres undefined)	CHT inh -6.29 | CHT block conf 38.9% | HEK293 CHT ctr inactive
Cc1oc2ccc(OCc3ccc(Cl)cc3)cc2c1C(=O)O	CHT inh -5.1 | CHT block conf inactive | HEK293 CHT ctr inactive
O=[N+]([O-])c1cccc(-c2nnc(-c3ccccc3)o2)c1	none
